Source: PubChem
Tb PFK block = T. brucei PFK enzyme inhibition | T. brucei PFK, ADP-Glo luminescence | O15648 | Potency, µM (series often up to 57.5 µM), for the others: top-dose activity, negative = inhibition, hits mostly inhibitors | 0.17% of 330,000 active;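 also: 0% = uninhibited 1x PFK enzyme wells and -100% = no-enzyme wells; nearly all actives have a fitted effect of over 60% in size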
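PFK 1.25 nM, F6P 0.5 mM, ATP 0.1 mM, 0.1 M TEA pH 8.0, 5 mM MgCl2, 0.01% Tween20, 0.1% BSA; 45 min RT. ADP-Glo readout. qHTS titration up to 57 uM; curves fitted, compounds curve-classed.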
IMPase Li inh = membrane-permeable IMPase blocker, potentiated with lithium; CHO-M1 cells, IP1 TR-FRET (IP-One), carbachol + lithium; Potency, µM (highest dose often 59.4 µM), inactives show at the top dose activity, negative = IMPase inhibition, hits mostly inhibitors; 0.35% of 210,000 active; AID 1457;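 also: IP1 builds up when IMPase is blocked and the TR-FRET signal falls; plate controls were basal vehicle for no effect and high inhibitor control for full effect; nearly all actives have a fitted effect of over 50% in size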
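Steps: plate 2000 CHO-M1 cells per well and culture 16–30 h; add compound and lithium; incubate 30 min, 37C; add d2-IP1 tracer and Eu cryptate anti-IP1 antibody in lysis buffer; read after 10 min at room temperature.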
RGS12 GoLoco inh = blocks human Gai1 binding to RGS12 GoLoco peptide, red readout | P63096 | Potency, µM (doses to about 61.6 µM), for inactives: top-dose activity, negative = inhibition, most hits filed as inhibitors | 0.44% of 230,000 active | Gai1:RGS12 GoLoco peptide FP, rhodamine, 10 min; active = well fitted inhibition curve with a large enough effect, not every such curve was filed as active; inactive = no such curve, though single readings can be large or run the other way; also: nearly all actives have a fitted effect of over 30% in size
Target sequence (P63096 whole entry, looked up): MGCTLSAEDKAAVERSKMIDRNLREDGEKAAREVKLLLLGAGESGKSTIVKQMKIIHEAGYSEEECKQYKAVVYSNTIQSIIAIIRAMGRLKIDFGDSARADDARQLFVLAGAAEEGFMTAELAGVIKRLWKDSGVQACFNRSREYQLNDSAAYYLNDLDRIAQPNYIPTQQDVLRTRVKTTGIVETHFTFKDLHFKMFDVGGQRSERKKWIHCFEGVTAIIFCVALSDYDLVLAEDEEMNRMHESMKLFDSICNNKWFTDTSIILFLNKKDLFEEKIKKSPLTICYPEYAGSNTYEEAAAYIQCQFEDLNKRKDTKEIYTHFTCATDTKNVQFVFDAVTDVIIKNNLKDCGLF
NPSR antagonist = neuropeptide S receptor (human) antagonism, cAMP | Potency, µM (top dose mostly 38.3 µM), for the others: top-dose activity change, negative = inhibition, most hits filed as inhibitors | CHO-NPSR cells, cAMP TR-FRET, antagonist mode | 1% of 220,000 active | Q6W5P4; also: nearly all actives have a fitted effect of over 50% in size
Target sequence (Q6W5P4 whole entry, looked up): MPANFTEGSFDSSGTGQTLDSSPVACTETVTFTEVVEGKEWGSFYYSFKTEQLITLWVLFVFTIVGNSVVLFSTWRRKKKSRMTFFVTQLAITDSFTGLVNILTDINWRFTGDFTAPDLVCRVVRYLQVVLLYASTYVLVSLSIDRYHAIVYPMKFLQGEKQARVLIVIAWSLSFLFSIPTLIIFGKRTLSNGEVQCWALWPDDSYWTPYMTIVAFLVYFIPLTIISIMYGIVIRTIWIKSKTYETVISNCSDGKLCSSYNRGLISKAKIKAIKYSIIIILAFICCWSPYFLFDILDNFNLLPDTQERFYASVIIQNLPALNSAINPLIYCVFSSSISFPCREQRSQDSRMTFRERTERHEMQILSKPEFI
MBNL1-CUG inh = inhibitors of human MBNL1 binding to CUG repeat RNA | 0.036% of 280,000 active | Potency, µM (top dose mostly 57.5 µM), without a hit: at the highest dose activity change, negative = inhibition, most hits filed as inhibitors | TR-FRET MBNL1-His/biotin-(CUG)12 binding, 665/545 ratio | AID 2675; active = well fitted inhibition curve with a large enough effect in the signal ratio, with a control signal flat, not every such curve was filed as active; inconclusive = small, poorly fitted or top-dose-only effect, or effect the other way, or a change in a side signal; inactive = no such curve, though single readings can be large or run the other way; the % refers to the signal ratio
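TR-FRET readout: Ex 340 nm, 665/545 nm emission ratio, normalized to buffer-only (basal) and MBNL1-(CUG)12 controls. Complex of MBNL1-His with Biotin-(CUG)12, compounds 92 nM–58 uM, incubated 60 min at room temperature.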
Starred values were filed as active, the others as inactive; ? = inconclusive; · = no result shown; [ ] = another dose, or the depositor's remark. Only a selection was taken, and hits are over-represented in it overall. Unless noted, calls follow the shape of the dose curve; as a rule, active = well fitted curve in the direction sought with a large enough effect; inconclusive = small, poorly fitted or top-dose-only effect, or another doubt; inactive = no such curve, though single readings can be large; an effect the other way counts as inactive or inconclusive. Unless noted, % is scaled to controls: 0 for no effect and ±100 for the full control effect; potency is read from the fitted curve at half-maximal effect.

SMILES	Tb PFK block	IMPase Li inh	RGS12 GoLoco inh	NPSR antagonist	MBNL1-CUG inh
CC1(C)C(=O)Nc2ccccc2N1C(=O)COC(=O)CSc1ccc(Cl)cc1	-19%	·	·	·	·
Cc1cnc(CNc2ccnc(-c3c(C)noc3C)n2)cn1	·	6%	-14%	·	·
OCCSc1ncnc2c1oc1ccccc12	-4%	-13%[38.3 µM]	7%	-9%[46.1 µM]	0%
CCN1CCN(CCCNC(=O)c2cc3c(s2)-c2ccccc2OC3)CC1	-2%	·	·	·	?
COc1cc(/C=C(\C#N)C(=O)c2c[nH]c3ccccc23)cc(OC)c1O	-2%	5%	194%	-34%	?
COc1ccc(C(C(=O)NC(C)(C)C)N(C(=O)CCC(=O)Nc2cc(C)on2)c2ccccc2F)cc1 (stereo not drawn)	0%	·	·	·	4%
C[n+]1ccccc1N1CCN(c2ccccc2Cl)CC1	4%	8%	13µM*	20%	·
COCCCn1c2nc3ccccc3nc2c2c(=O)n(Cc3ccc(Cl)cc3)cnc21	-1%	-8%[38.3 µM]	-4%	-8%[46.1 µM]	5%
COC/C=C/C1=CC2=CC(=O)C(C)(OC(=O)c3cnc4ccccc4n3)C(=O)C2=CN1c1ccccc1 (stereo not drawn)	5%	10%	2%[14.2 µM]	1%	?
COc1ccc(-c2nc(-c3cccs3)c(-c3cccs3)[nH]2)cc1O	0%	9%[38.3 µM]	20%	10µM*	57%
O=C(O)C(O)c1ccccc1 (stereo not drawn)	-1%	·	-1%	6%	-7%
O=c1[nH]c(=O)n(Cc2ccccc2)c2nc(-c3ccc(Oc4ccc(F)cc4)c([N+](=O)[O-])c3)n(CCO)c12	-1%	7%	-11%	6.3µM*	5%
O=C(Nc1ccsc1C(=O)NC1CCCCC1)c1ccc(F)cc1	-5%	28µM*	5%	-10%[46.1 µM]	4%
NC(=O)SCC(=O)Nc1ccc2ncccc2c1	·	-3%	5%[14.2 µM]	·	·
CCC(C)(C)C1CCC(NC(=O)c2ccc(S(=O)(=O)N3CCOCC3)cc2)CC1 (stereo not drawn)	-1%	·	·	·	·
CCOc1ccc(C2/C(=C(\O)c3ccc4c(c3)OCCO4)C(=O)C(=O)N2Cc2cccnc2)cc1OCC (stereo not drawn)	-2%	·	·	·	15%
CCc1ccc(N(CC(=O)N2CCCCCC2)S(C)(=O)=O)cc1	8%	·	·	·	-7%
COc1cc(NC(=O)c2cc(-c3cccnc3)nc3ccc(Br)cc23)cc(OC)c1	0%	-19%	27%	-49%	4%
O=C1ON=C(c2ccccc2)/C1=C/c1ccc(-c2ccccc2[N+](=O)[O-])o1	0%	11%	-5%	7.9µM*	12%
N[C@H](CO)C(=O)NCC(=O)O	·	5%	-1%[14.2 µM]	·	·
C[C@@]12CCC3[C@@](CCC4[C@@]3(C)CCC[C@@]4(C)C(=O)N3CCOCC3)(CC1=O)C2 (stereo partly drawn)	0%	·	·	·	·
Cc1ccc(Cl)cc1N1CCN(Cc2cc3c(cc2O)CCC3)CC1	1%	44%[38.3 µM]	0%	10µM*	-4%
Cc1ccc(NC2=C/C(=N\S(=O)(=O)c3cccs3)c3ccccc3C2=O)c(C)c1	-4%	28%	10%	4µM*	?
CCOc1ccc(CCNC(=O)CSc2nn(-c3ccc(C)c(Cl)c3)c(=S)s2)cc1OCC	9%	10µM*	78%	-19%[46.1 µM]	4%
CCOc1cc(/C=C2\C(=O)N(c3nc(-c4ccc(Br)cc4)cs3)N=C2c2ccccc2)ccc1O	1%	17%[38.3 µM]	100%	10µM*	11%
SMILES	Tb PFK block	IMPase Li inh	RGS12 GoLoco inh	NPSR antagonist	MBNL1-CUG inh
COc1ccccc1NS(=O)(=O)c1cc([N+](=O)[O-])ccc1N/N=C/c1c(C)[nH]c2ccccc12	2%	44%[38.3 µM]	181%	-25%[46.1 µM]	23%
N#Cc1c(-c2ccccc2)nc(-c2ccccc2)[nH]c1=O	0%[0.46 µM]	3.5µM*	0%	-21%[46.1 µM]	-24%
COc1cccc(CN2CCN(c3cccc(C(F)(F)F)c3)CC2)c1OC	-3%	3%	9%	0%[46.1 µM]	?
CCc1nnc(NS(=O)(=O)c2ccc(NC(=S)NC(=O)/C=C/c3ccc(F)cc3)cc2)s1	2%	7%	5%	10µM*	-17%
Cn1c(=O)c(-c2ccc(F)cc2)nc2cnc(Oc3ccccc3)nc21	·	7.9µM*	6%	·	·
Cc1ccc(CSc2nc3ccncc3n2CC(=O)Nc2cc(C)cc(C)c2)cc1	0%	-17%	-3%	3.2µM*	?
COc1cc(OC)cc(OC)c1	·	2%	18µM*	·	·
Cc1ccc(C2=NOC(=O)/C2=C\C=C\c2ccccc2)cc1	5%	25%	111%	10µM*	-3%
CCc1ccc2nc(N3C(=O)C(O)=C(C(=O)c4ccco4)C3c3cccs3)sc2c1 (stereo not drawn)	-1%	-29%	32%	10µM*	42%
COc1cc(OC)c(OC)cc1CNC(=O)c1cc(S(=O)(=O)N2CCOCC2)ccc1F	0%	·	·	·	·
Cc1oc(C)c2c(=O)ccc3c(c12)OC(N)=C(C#N)C3c1ccccc1 (stereo not drawn)	-4%	5%[38.3 µM]	74%	-23%[46.1 µM]	35%
COc1ccc(C2/C=C\CN(C(=O)Nc3ccccc3-c3ccccc3)CC(=O)N2Cc2ccc(F)cc2)cc1 (stereo not drawn)	5%	·	10%	10µM*	-3%
CCc1cc2c(=O)c(-c3cnn(-c4ccccc4)c3)c(C)oc2cc1OCC(=O)Nc1ccc(F)c(F)c1	-9%	-7%	-5%	7.9µM*	·
CCOC(=O)N1CCC(N2C(=O)c3ccccc3C2Nc2cccnc2)CC1 (stereo not drawn)	-6%	1%[38.3 µM]	-4%	-14%[46.1 µM]	-7%
Cc1cc(C)c(OCC(=O)NCC(C)(C)N2CCOCC2)c(C)c1	4%	·	·	·	·
CC(O)c1n(C)c(Cl)c[n+]1C (stereo not drawn)	3%	-5%[38.3 µM]	13µM*	-10%[46.1 µM]	7%
COc1ccc(C(=O)O/N=C(\N)c2ccccn2)cc1	15µM*	·	·	·	6%
COc1ccc(/C=C2\CCCc3c2nc2ccccc2c3C(=O)O)cc1OC	5%	·	25µM*	17%	?
COCCn1cnc2c1c(=O)n(Cc1ccccc1C#N)c(=O)n2Cc1ccccc1	-2%	·	·	·	-3%
O=C(NCC1CCCO1)c1ccccc1 (stereo not drawn)	·	-14%[38.3 µM]	3%	1%[46.1 µM]	3%
CC1=NNC(=O)/C1=C\c1cn(-c2ccccc2)nc1-c1ccc(Cl)cc1	0%	29%[38.3 µM]	3%	2.5µM*	-7%
CCN1CCN(C(c2cccnc2)c2c(NC(=O)c3ccco3)sc(C)c2C)CC1 (stereo not drawn)	-4%	·	·	·	·
O=C(O)CSc1ncnc2c1oc1ccccc12	7%	·	·	-18%[46.1 µM]	1%
NC(=S)NNC(=O)Nc1ccc(Cl)c(Cl)c1	17µM*	0%	15%	9%	·
